A short description of assay [1]: binders of probe aFSTL3 on microarray, primary screen, stem cell growth factor project, biochemical, small-molecule microarray, fluorescence 635/667 (AID 1064).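 Note: measures binding of the biotinylated anti-FSTL3 antibody to printed compounds.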 The settings on record: higher = more signal.
A short description of assay [2]: binders from COS7 lysate, DM2A8 probe, primary screen, torsin A project, cell lysate, small-molecule microarray, fluorescence 635/667 (AID 1065). The note with it: higher = more signal, COS7 lysate expressing mutant human TOR1A.
Assay [3] can be described thus: binders of probe aFGF2 on microarray, primary screen, stem cell growth factor project, biochemical, small-molecule microarray, fluorescence 635/667 (AID 1067).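 Note: measures binding of biotinylated aFGF2 protein to printed compounds on slides; z-score merges feature fluorescence and signal-to-noise across triplicate slides.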 The note with it: higher = more signal.
Assay [4] in a line: binders of probe aFGF10 on microarray, primary screen, stem cell growth factor project, biochemical, small-molecule microarray, fluorescence 635/667 (AID 1071).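 Note: score merges 667 nm spot intensity and signal to noise from triplicate slides.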 The settings on record: higher = more signal.
The target of assay [5] is Neurogenic locus notch homolog protein 2 (Homo sapiens) (UniProt Q04721). In words: Notch2 binders on small-molecule microarrays, primary screen, biochemical, small-molecule microarray, 635 nm fluorescence, stem cell growth factors (AID 1073). The note with it: Notch2 binding, higher = more signal.
The target of assay [6] is Pro-neuregulin-1, membrane-bound isoform (Homo sapiens) (UniProt Q02297). In words: NRG1 binders on small-molecule microarrays, primary screen, psychiatric disease protein project, biochemical, small-molecule microarray, fluorescence 635/667 (AID 1075).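 Note: score combines 667 nm spot fluorescence with signal to noise.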 The note with it: NRG1 binding, 635 nm fluorescence, higher = more signal.
Assay [7] has as its system Neuregulin-1 EGF-like domain. As to the kind of experiment: binders of neuregulin-1 EGF-like domain, primary screen, biochemical, small-molecule microarray, 635 nm fluorescence (AID 1081).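 Note: binding of the protein to compounds printed on small-molecule microarray slides.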 The settings on record: small-molecule microarray binding, higher = more signal.
Assay [8] is described as follows: FRG1 promoter luciferase signal modulators, primary screen, FRG1 inhibition for FSHD, cell-based, C2C12 myotubes, firefly/Renilla luciferase, luminescence (AID 1084). The note with it: higher = more signal, called active from +8 up or from −8 down.
Assay [9] is described as follows: binders of probe aFST on microarray, primary screen, stem cell growth factor project, biochemical, small-molecule microarray, fluorescence 635/667 (AID 1086).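 Note: score merges 667 nm fluorescence with signal-to-noise of each printed compound spot.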 The note with it: higher = more signal.
Assay [10] in a line: binders of probe aHhip on microarray, primary screen, stem cell growth factor project, biochemical, small-molecule microarray, fluorescence 635/667 (AID 1087).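 Note: score merges spot fluorescence at 667nm with spot signal to noise ratio.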 The note with it: higher = more signal.
Assay [11] deals with PRMT1 (protein arginine N-methyltransferase 1). In words: PRMT1 binders on small-molecule microarrays, primary screen, biochemical, small-molecule microarray, 635 nm fluorescence (AID 1088).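 Note: binding of Prmt1 protein to compounds spotted on small-molecule microarray slides.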 The note with it: small-molecule microarray binding, higher = more signal.
Assay [12] can be described thus: yeast growth modulation, basal conditions, primary screen, YJM789 clinical isolate, OD600, 24 h (AID 1089).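 Note: growth of clinical yeast isolate S. cerevisiae YJM 789 seeded 1000 cells per well; test concentration not given here.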 The settings on record: S. cerevisiae YJM789 growth, higher = more signal, called active from +8 up or from −8 down.
Assay [13] is described as follows: fission yeast growth modulation, primary screen, strain 972, OD600, 24 h, no modulator (AID 1090).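 Note: basal condition with compound alone and no growth modifier present; test concentration not given here.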 The note with it: S. pombe 972 growth, higher = more signal, called active from +8 up or from −8 down.
Assay [14] is described as follows: S. cerevisiae growth modulation with rapamycin, primary screen, strain BY4716, OD600, 96 h (AID 1091). Note: test concentration not given here. The note with it: higher = more signal, called active from +8 up or from −8 down.
Assay [15] addresses Torsin-1A-interacting protein 2 (Homo sapiens) (UniProt Q8NFQ8). In words: LULL1 binders on small-molecule microarray, primary screen, cell lysate, human LULL1 lysate, 635/667 nm fluorescence (AID 1092).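 Note: probe is lysate of COS7 cells overexpressing human LULL1; score merges per-feature 667 nm fluorescence with signal-to-noise.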 The note with it: hLULL1 lysate binding, 635 nm fluorescence, higher = more signal.
Assay [16] is described as follows: E. coli growth modulation, two-sided OD650, primary screen, E. coli filamentation project, strain DRC41, 24 h (AID 1093).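 Note: MC1000 strain lacking acrAB efflux and sulA so SOS filamentation is blocked; test concentration not given here.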 The note with it: OD650, 24 h, higher = more signal, called active from +8 up or from −8 down.
A short description of assay [17]: small-molecule microarray binders of probe aLefty2, primary screen, biochemical, biotinylated probe, 635/667 nm fluorescence (AID 1094).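 Note: score merges spot fluorescence near 667 nm with spot signal-to-noise ratio.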 The note with it: higher = more signal.
The subject of assay [18] is Noggin (protein binding on small-molecule microarray). As to the kind of experiment: Noggin binders on small-molecule microarray, primary screen, biochemical, 635/667 nm fluorescence (AID 1095).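 Note: score merges 667 nm feature fluorescence with signal to noise over triplicate slides.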 The settings on record: 635 nm fluorescence, higher = more signal.
Assay [19] concerns the target Neurogenic locus notch homolog protein 3 (Homo sapiens) (UniProt Q9UM47). In words: NOTCH3 binders on small-molecule microarray, primary screen, biochemical, 635/667 nm fluorescence (AID 1096). The settings on record: NOTCH3 binding, 635 nm fluorescence, higher = more signal.
A short description of assay [20]: small-molecule microarray binders of probe aEGFR, primary screen, biochemical, biotinylated probe, 635/667 nm fluorescence (AID 1097).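 Note: probe is a biotinylated anti-EGFR antibody binding compounds printed on slides; score combines fluorescence near 667 nm and signal to noise of each spot.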 The settings on record: higher = more signal.

Calls of active or inactive are those of the source.

Neurogenic locus notch homolog protein 3 (Homo sapiens), sequence (Q9UM47 whole entry, looked up): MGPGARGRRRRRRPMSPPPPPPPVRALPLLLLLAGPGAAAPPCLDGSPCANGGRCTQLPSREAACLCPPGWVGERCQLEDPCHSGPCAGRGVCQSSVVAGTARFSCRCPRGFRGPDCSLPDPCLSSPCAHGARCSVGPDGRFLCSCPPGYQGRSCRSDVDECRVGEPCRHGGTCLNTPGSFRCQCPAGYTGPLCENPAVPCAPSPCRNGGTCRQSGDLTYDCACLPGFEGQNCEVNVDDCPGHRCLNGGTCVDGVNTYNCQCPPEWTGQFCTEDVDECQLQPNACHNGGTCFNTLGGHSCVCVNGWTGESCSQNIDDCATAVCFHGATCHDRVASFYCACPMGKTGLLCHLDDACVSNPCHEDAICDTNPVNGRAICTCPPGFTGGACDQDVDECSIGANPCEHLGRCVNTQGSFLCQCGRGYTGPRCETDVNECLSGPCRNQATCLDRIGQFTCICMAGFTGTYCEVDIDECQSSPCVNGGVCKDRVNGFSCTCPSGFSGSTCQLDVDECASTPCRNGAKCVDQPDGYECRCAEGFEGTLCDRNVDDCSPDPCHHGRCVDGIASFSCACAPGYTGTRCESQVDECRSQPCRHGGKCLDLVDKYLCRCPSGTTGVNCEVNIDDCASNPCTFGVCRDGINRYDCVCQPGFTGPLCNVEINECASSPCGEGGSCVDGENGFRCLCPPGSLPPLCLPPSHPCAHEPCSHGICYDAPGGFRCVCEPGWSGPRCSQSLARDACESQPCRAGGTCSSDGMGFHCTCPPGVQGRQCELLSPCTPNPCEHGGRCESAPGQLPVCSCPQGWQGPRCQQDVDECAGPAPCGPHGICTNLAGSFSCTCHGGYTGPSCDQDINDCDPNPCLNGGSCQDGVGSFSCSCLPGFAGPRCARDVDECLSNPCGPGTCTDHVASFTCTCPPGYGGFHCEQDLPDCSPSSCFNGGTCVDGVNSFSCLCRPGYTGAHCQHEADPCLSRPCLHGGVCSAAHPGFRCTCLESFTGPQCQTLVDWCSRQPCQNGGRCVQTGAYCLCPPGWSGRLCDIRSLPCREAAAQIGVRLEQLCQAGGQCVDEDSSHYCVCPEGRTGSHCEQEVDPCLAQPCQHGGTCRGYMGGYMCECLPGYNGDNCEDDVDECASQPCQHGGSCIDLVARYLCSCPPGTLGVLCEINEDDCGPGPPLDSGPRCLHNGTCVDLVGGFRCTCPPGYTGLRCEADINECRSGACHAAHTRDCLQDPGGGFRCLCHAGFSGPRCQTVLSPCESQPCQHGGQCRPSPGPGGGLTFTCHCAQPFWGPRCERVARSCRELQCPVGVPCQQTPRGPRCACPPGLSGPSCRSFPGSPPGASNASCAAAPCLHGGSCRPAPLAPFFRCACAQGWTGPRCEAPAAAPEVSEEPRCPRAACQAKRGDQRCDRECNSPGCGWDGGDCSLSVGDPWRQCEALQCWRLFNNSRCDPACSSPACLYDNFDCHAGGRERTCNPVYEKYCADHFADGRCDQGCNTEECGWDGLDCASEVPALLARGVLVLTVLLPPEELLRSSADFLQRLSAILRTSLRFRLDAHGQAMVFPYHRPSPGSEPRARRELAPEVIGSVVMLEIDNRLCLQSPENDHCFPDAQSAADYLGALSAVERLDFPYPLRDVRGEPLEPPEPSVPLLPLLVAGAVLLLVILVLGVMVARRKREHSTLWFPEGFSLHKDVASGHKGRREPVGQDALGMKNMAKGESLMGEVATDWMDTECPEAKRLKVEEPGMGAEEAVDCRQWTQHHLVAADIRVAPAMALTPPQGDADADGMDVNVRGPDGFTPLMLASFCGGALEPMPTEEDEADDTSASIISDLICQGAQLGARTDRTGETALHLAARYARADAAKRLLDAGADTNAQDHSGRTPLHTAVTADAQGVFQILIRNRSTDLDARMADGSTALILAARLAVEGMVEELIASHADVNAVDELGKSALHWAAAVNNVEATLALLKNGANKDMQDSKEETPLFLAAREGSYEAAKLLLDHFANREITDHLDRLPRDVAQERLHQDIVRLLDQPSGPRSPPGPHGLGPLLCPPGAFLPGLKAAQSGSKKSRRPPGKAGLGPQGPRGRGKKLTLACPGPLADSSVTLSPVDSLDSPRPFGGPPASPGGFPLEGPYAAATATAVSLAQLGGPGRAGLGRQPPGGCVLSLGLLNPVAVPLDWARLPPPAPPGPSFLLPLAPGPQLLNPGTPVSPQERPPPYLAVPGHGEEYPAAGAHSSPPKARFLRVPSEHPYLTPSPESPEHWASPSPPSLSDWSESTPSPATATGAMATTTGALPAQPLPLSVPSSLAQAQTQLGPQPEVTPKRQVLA
Torsin-1A-interacting protein 2 (Homo sapiens), sequence (Q8NFQ8 whole entry, looked up): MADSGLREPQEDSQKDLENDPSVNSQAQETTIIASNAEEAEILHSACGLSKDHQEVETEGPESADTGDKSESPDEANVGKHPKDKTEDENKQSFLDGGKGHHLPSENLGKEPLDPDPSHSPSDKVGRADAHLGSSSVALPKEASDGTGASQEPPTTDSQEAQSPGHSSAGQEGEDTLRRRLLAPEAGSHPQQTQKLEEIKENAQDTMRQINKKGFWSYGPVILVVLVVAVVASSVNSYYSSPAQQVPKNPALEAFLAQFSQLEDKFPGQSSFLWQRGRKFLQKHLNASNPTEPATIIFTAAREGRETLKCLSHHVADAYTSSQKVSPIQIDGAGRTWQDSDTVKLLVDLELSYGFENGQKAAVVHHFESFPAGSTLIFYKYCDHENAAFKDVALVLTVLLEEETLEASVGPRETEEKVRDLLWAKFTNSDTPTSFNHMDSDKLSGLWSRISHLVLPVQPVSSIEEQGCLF
Pro-neuregulin-1, membrane-bound isoform (Homo sapiens), sequence (Q02297 whole entry, looked up, the tested form may be a part, canonical isoform): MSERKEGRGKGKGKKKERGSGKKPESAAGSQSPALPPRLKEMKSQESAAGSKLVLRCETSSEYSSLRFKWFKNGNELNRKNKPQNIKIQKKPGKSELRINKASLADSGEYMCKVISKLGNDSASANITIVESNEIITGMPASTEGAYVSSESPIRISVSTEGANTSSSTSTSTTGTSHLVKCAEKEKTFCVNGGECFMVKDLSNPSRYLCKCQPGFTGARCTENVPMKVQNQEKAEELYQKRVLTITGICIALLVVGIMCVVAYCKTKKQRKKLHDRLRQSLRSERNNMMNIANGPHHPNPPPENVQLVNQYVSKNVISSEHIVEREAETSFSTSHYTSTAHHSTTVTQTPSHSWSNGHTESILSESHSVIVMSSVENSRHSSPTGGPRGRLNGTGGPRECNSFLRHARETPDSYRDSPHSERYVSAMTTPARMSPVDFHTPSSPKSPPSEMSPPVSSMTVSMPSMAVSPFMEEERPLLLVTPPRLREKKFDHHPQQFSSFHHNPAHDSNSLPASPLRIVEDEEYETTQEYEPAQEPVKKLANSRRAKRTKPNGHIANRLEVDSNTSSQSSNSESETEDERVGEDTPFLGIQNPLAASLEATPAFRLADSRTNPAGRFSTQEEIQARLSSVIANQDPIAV

For the compound `CCOC(=O)C[C@H]1[C@H](OC(=O)Cc2ccc3c(c2)OCO3)[C@@H](NC(=O)c2ccc3ccccc3n2)c2cc(OCCCO)ccc2N1C(=O)c1ccc2ccccc2n1`, the composite z-score was -0.5 in assay [1]; 0.185 in [2]; -0.103 in [3]; 1.03 in [4]; 0.568 in assay [5]; 0.54 in assay [6]. For the same compound, the composite z-score in [7] was 1.01; in assay [9] it was 0.37; in assay [10], 0.171; in [11], 0.755; in assay [15], 1.03; in [17] it was -0.0708. Besides, the composite z-score in assay [18] is 0.719; in assay [19], 0.497; in assay [20], -0.124. Further, the z-score in [8] is -2.11 (inactive); in [12] it was -2.47 (inactive); in [13], -1.99 (inactive); in assay [14], -0.727 (inactive); in assay [16] it was 2.22 (inactive).
Turning to `O=C(NCCN1CCOCC1)[C@@H]1c2ccccc2C(=O)N(Cc2ccccc2Cl)[C@H]1c1ccc(CO)cc1`, the composite z-score in [1] was -0.138; in assay [2], -0.483; in assay [3], -0.15; in assay [4], -0.758; in assay [5], -0.922; in assay [6] it was 0.923. For the same compound, the composite z-score in assay [7] is 1.32; in assay [9], 0.263; in assay [10], -0.391; in assay [11], -0.7; in assay [15] it was -0.201; in assay [17] it was -0.547. Further, the composite z-score in [18] is -1.31; in assay [19], -1.4; in assay [20], -0.362. The z-score in assay [8] is -2.41 (inactive); in [12], 0.506 (inactive); in assay [13], 0.545 (inactive); in assay [14], -0.214 (inactive); in assay [16] it was 0.561 (inactive).
Consider `COc1ccc([Si](C)(C)[C@H]2[C@H](CC(=O)N3Cc4ccccc4C[C@H]3CO)O[C@@]3(C(=O)N(Cc4ccc(N5CCOC5=O)cc4)c4ccccc43)[C@@H]2C)cc1`, for which the composite z-score in [1] is -0.315; in [2], 0.443; in [3] it was -0.0583; in [4] it was 0.345; in [5], 0.236; in assay [6], 0.744. In addition, the composite z-score is 1.1 in [7]; 0.315 in assay [9]; -0.0296 in assay [10]; 1.57 in assay [11]; 1.25 in assay [15]; -0.123 in [17]. Also, the composite z-score in [18] was 1.46; in assay [19], 1.11; in assay [20], -0.022. Moreover, the z-score is -4.08 (inactive) in assay [8]; -1.31 (inactive) in [12]; -0.053 (inactive) in assay [13]; 2.17 (inactive) in assay [14]; -0.167 (inactive) in [16].
Turning to `Cc1cc(C)c(C(O)C2C=CC3C(=O)N(c4ccccc4)C(=O)C3N2Nc2ccccc2F)c(C)c1` (stereo not given), the composite z-score was -0.0327 in assay [1]; -0.437 in assay [2]; -0.01 in assay [3]; -0.0495 in assay [4]; 0.565 in [5]; 1.07 in assay [6]. In addition, the composite z-score in assay [7] is 1.09; in assay [9], 0.439; in assay [10] it was 0.0854; in [11] it was -0.0446; in assay [15], 1.89; in [17] it was 0.0216. Also, the composite z-score in assay [18] was -0.73; in assay [19], -0.0072; in assay [20], 0.779. The z-score was 0.717 (inactive) in assay [8]; 1.37 (inactive) in assay [12]; 1.11 (inactive) in [13]; 1.77 (inactive) in [14]; -1.31 (inactive) in assay [16].
As for `COc1ccc([Si](C)(C)[C@@H]2[C@@H](CC(=O)N(CCO)Cc3ccccc3)O[C@]3(C(=O)N(Cc4cccc(N5CCCCC5=O)c4)c4ccccc43)[C@H]2C)cc1`, the composite z-score in assay [1] was 0.0001; in assay [2], 0.585; in [3] it was -0.0019; in [4], 0.212; in assay [5] it was 0.185; in assay [6] it was 1.72. Moreover, the composite z-score was 1.23 in [7]; 0.222 in assay [9]; -0.181 in assay [10]; 1.42 in [11]; 2.38 in [15]; 0.232 in [17]. Besides, the composite z-score in assay [18] is 1.45; in assay [19] it was 0.948; in assay [20], -0.151. In addition, the z-score in assay [8] was 0.306 (inactive); in assay [12], 1.42 (inactive); in [13], -0.0344 (inactive); in [14], 3.5 (inactive); in assay [16], 1.02 (inactive).
